A number with no mark means an inactive call. Activity calls are given as the source filed them. No stated cut-off is given here; in the data, active means inhibition score above about 11; inactive means the rest.

This assay in a line: yeast proliferation inhibition, dose response, BY4741, OD595, 24 h (AID 489042). The note with it: S. cerevisiae BY4741 growth, hits give high values.
Regarding `C/C(=N\Nc1ncnc2sc(C)c(C)c12)c1ccccn1`, the inhibition score is 21 (active).

Take `CCN(CC)C(=O)c1ccc2nc3ccccc3nc2c1`: the inhibition score was 0.

For `CC(=O)[C@@]1(O)CCC2C3CC[C@H]4C[C@@H](O)CC[C@]4(C)C3CC[C@@]21C` (some centres undefined), the inhibition score is 0.

For `c1ccc2[nH]c3cc4ncnc4cc3nc2c1`, the inhibition score is 0.

On to `CCN(CC)C(=O)c1cccc2nc3ccccc3nc12`, for which the inhibition score is 0.

In the case of `C[C@@]12C(=O)OC(=O)[C@]1(C)C1CCC2O1`, the inhibition score was 21 (active).

In the case of `N#CC(c1nc2ccccc2nc1N1CCCC1)S(=O)(=O)c1ccccc1` (centres undefined), the inhibition score was 0.

As for `COc1ccc2nc3ccccc3nc2c1N`, the inhibition score is 10.

As for `O=C(/C=C/c1ccccc1)NC(=S)NNC(=O)Cc1cccs1`, the inhibition score was 21 (active).

`COC(=O)c1cccc2nc3c(C(C)O)cccc3nc12` (centres undefined): the inhibition score was 0.

For the molecule `O=C(Nc1ccc2nc3ccccc3nc2c1)c1ccc(Br)cc1`, the inhibition score is 0.

Turning to `C=CCOn1c(=O)c(-c2cccs2)[n+]([O-])c2ccccc21`, the inhibition score was 0.

`CCc1nc(NC(C)(C)C)c2cnn(-c3ccccc3)c2n1`: the inhibition score is 0.

On to `Cc1cc(C)cc(NC(=O)CN2CCN(c3ccccn3)CC2)c1`, for which the inhibition score is 0.

As to `CSc1nnc2c3cc(F)ccc3n(C)c2n1`, the inhibition score is 21 (active).

Consider `[O-][n+]1c2ccccc2[n+]([O-])c2cc(O)ccc21`, for which the inhibition score was 10.

As to `CCN(CC)C(=O)CSc1nnc(-c2cccc(OC)c2)o1`, the inhibition score was 0.

As to `CC(C)CSc1nnc2c3ccccc3n(C)c2n1`, the inhibition score is 0.

Consider `CC(C)OC(=O)CSc1nnc(-c2ccc(Cl)cc2Cl)o1`, for which the inhibition score is 0.

For `CCN(CC)c1ccc2nc3ccc(N)cc3[n+](-c3ccccc3)c2c1`, the inhibition score is 0.

Consider `O=C(CN1CCN(c2ccccn2)CC1)Nc1ccccc1F`, for which the inhibition score was 0.

Regarding `CCn1c2ccccc2c2n[nH]c(=S)nc21`, the inhibition score is 0.

As for `CN(C)CCNc1ncnc2c1cnn2-c1ccc(Cl)cc1`, the inhibition score was 0.

For `CNC(=O)c1cccc2nc3ccccc3nc12`, the inhibition score was 21 (active).

`O=C(/C=C/c1cccs1)NC(=S)NNC(=O)Cc1cccs1`: the inhibition score is 21 (active).

With `O=C(Nc1ccc2nc3ccccc3nc2c1)c1ccccc1`, the inhibition score is 21 (active).

Regarding `CC(C)(C)n1nc(-c2ccc(Cl)cc2)c2c(N)ncnc21`, the inhibition score is 21 (active).

In the case of `CCCCCNC(=O)C(=O)C1C(=O)Nc2ccccc21` (centres undefined), the inhibition score was 10.

On to `CC(=O)Nc1ccc2nc3ccccc3nc2c1`, for which the inhibition score is 0.

The record behind these values is PubChem BioAssay AID489042 (NMMLSC, 2010).
